Only some compounds are listed: those with a hit (about 3.6% of all), similar ones and a draw of the others.
PHOSPHO1 inh: PHOSPHO1 (human) inhibition. Q8TCT1. recombinant PHOSPHO1, absorbance phosphatase assay. inhibition, % at 13.3 µM. 290,000 tested, 1.1% active; in the data active = inhibition above about 60%
Target sequence (Q8TCT1 whole entry, looked up): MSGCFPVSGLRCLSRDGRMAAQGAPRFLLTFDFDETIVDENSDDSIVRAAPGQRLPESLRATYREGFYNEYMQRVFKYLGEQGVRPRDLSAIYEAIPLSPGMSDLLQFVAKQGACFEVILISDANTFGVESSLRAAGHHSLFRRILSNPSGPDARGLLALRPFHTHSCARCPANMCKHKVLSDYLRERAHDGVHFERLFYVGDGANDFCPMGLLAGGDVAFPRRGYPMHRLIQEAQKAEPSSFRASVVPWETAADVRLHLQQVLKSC
MITF act: activators of MITF-driven TRPM1 promoter activity in SK-MEL-5 cells; AID 588334; 300,000 tested, 0.75% active; activation, % at 12.5 µM; SK-MEL-5 TRPM1-promoter luciferase, 24 h; % of positive control, neutral wells = 0;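 active = mean activation of at least 80% with every replicate also reaching 80%; inconclusive = mean reaches 80% but some replicate falls short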
A3A deaminase: human APOBEC3A DNA deaminase inhibition. 330,000 tested, 0.41% active. recombinant A3A, FAM/TAMRA ssDNA deamination fluorescence. inhibition, % at 20 µM;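 active = at least 40% inhibition at 20 µM here, with at most 30% in a related deaminase screen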
Target sequence (P31941 whole entry, looked up): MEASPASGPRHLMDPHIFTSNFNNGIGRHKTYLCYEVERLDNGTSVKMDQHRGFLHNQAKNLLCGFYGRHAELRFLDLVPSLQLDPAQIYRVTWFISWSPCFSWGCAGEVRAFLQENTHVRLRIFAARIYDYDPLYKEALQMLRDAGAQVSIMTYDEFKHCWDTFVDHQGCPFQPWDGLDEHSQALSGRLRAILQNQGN
Wnt act: Wnt/beta-catenin pathway activation; AID 743398; 300,000 tested, 1.2% active; activation, % at 9.35 µM; Wnt/beta-catenin reporter cell assay, activator, plate reader; in the data active = activation above about 30%, passing the limit was not always enough; inconclusive = no clear call, values can overlap the other calls
A3G deaminase: inhibitors of human APOBEC3G DNA deaminase; Q9HC16; inhibition, % at 20 µM; recombinant A3G, ssDNA deamination FAM/TAMRA fluorescence; 330,000 tested, 0.28% active; AID 493012;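 active = inhibition of at least 40% at 20 µM, with no more than 30% in the related APOBEC3A deaminase screen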
esBAF inh: blocks esBAF chromatin remodeling in mouse ES cells; Bmi1-luciferase knock-in reporter, 24 h; 100% = twice the neutral-well signal; reporter increase, % at 12.5 µM; 350,000 tested, 2% active; AID 602393; in the data active = activation above about 40%; inconclusive = no clear call, values can overlap the other calls;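 note: a rise in the Bmi1 reporter signal indicates esBAF inhibition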
Each line names hits and unclear results; the compound was inactive in the other large screens.

C/C(=N\OC(=O)Nc1ccccc1)c1ccc(C)cc1	MITF act 101 (no result: PHOSPHO1 inh, esBAF inh)
Cc1noc(C)c1NC(=O)N(C)C[C@H]1Oc2ccc(NS(=O)(=O)c3cccs3)cc2CC(=O)N([C@@H](C)CO)C[C@@H]1C	none (no result: PHOSPHO1 inh, MITF act, A3A deaminase, Wnt act, A3G deaminase)
O=C(Nc1ccc2oc(-c3ccccc3)nc2c1)c1ccncc1	esBAF inh 54 (no result: Wnt act)
C(=N\Nc1nc2ccccc2[nH]1)/C1CCCCC1	none (no result: esBAF inh)
O=C(O)CC1=C(O)C(=O)N(c2ccccc2)C1c1ccc(Br)cc1 (stereo unspecified)	none (no result: Wnt act)
CSc1ncccc1C(=O)Nc1ccc(OC(F)(F)F)cc1	none
Cc1ccc(NC(=O)Nc2nnc(-c3ccccc3F)s2)cc1	Wnt act 32.6 (no result: esBAF inh)
O=C(N[C@@H]1CC[C@H](CCn2cc(-c3ccccc3F)nn2)O[C@@H]1CO)c1ccc2c(c1)OCO2	none (no result: PHOSPHO1 inh, MITF act, A3A deaminase, Wnt act, A3G deaminase)
NC(=O)C1CCN(C(=O)c2cc(Cl)c3c(c2)OCCO3)CC1	none (no result: PHOSPHO1 inh)
CC(OC(=O)c1cccnc1)C(=O)Nc1ccc2c(c1)OCO2 (stereo unspecified)	none (no result: esBAF inh)
CO[C@H]1CN(C)C(=O)c2ccc(NC(=O)C3CCCCC3)cc2OC[C@H](C)NC[C@H]1C	none (no result: PHOSPHO1 inh, MITF act, A3A deaminase, Wnt act, A3G deaminase)
CC(C)NC(=O)N(C)C[C@H]1Oc2ccc(NC(=O)CCN3CCOCC3)cc2CC(=O)N([C@@H](C)CO)C[C@@H]1C	none (no result: PHOSPHO1 inh, MITF act, A3A deaminase, Wnt act, A3G deaminase)
COc1ccc(-c2nc(C#N)c(NCCc3ccccc3)o2)cc1	none (no result: esBAF inh)
COc1ccc(S(=O)(=O)N2CCN(C(=O)c3c(C)nn(-c4ccccc4)c3C)CC2)cc1	none (no result: PHOSPHO1 inh)
CNc1ncc(C(=O)c2ccc(Cl)cc2)s1	none (no result: MITF act, Wnt act)
COc1ccc(C(=O)N2CCc3ccc(NC(=O)c4ccccn4)cc3C2)cc1F	esBAF inh 52.4
COCC#Cc1ccc([C@@H]2[C@@H](C#N)N(C(=O)Cc3ccccc3)[C@@H]2CO)cc1	none (no result: PHOSPHO1 inh, MITF act, A3A deaminase, Wnt act, A3G deaminase)
C=CCn1c(SCC(=O)Nc2ccc3c(c2)OCO3)nnc1-c1cc(Br)ccc1O	Wnt act 46.6
O=C(/C=C/c1ccc2c(c1)OCO2)Nc1nc2ccc(F)cc2s1	MITF act 87, Wnt act 34, esBAF inh 56
O=C(Nc1ccc2c(c1)oc1ccccc12)c1cccnc1	MITF act 106, esBAF inh 68 (no result: Wnt act)
c1ccc(-c2nnc(SCc3nc4ccccc4[nH]3)n2Cc2ccco2)cc1	PHOSPHO1 inh 96 (no result: Wnt act)
c1ccc(Nc2nnc(-c3cccc4ccccc34)o2)cc1	Wnt act 38.0 (no result: MITF act, esBAF inh)
COc1cccc(-c2nnc(-c3ccc(C(F)(F)F)cc3)o2)c1OC	esBAF inh 53.2 (no result: MITF act, Wnt act)
CC1(C)CC(=O)c2sc(NC(=O)c3ccccc3)nc2C1	none (no result: MITF act, Wnt act, esBAF inh)
COc1ccc(N/N=C(/N=Nc2nc(C)cc(=O)[nH]2)c2ccccc2)cc1	none (no result: Wnt act, esBAF inh)
COc1ccc2[nH]c(-c3ccccc3)cc2c1	MITF act 106.5, Wnt act 46.4, esBAF inh inconclusive
CC(C)CCn1c(SCc2ccc(Cl)cc2)nc2c1c(=O)[nH]c(=O)n2C	PHOSPHO1 inh 61.3
COc1ccc(S(=O)(=O)Nc2ccc3c(c2)C(=O)N([C@H](C)CO)C[C@@H](C)[C@H](CN(C)S(=O)(=O)c2ccc(OC)cc2)OCCCC[C@H](C)O3)cc1	none (no result: PHOSPHO1 inh, MITF act, A3A deaminase, Wnt act, A3G deaminase)
Cc1ccc(COc2ccsc2-c2n[nH]c(=S)n2C)cc1	PHOSPHO1 inh 107.1 (no result: MITF act, Wnt act)
O=C(COC(=O)c1ccc(O)cc1O)Nc1ccc2ccccc2c1	none (no result: PHOSPHO1 inh)
CN(C(=O)/C=C/c1ccccc1)C1CCCCC1	Wnt act 48 (no result: PHOSPHO1 inh, MITF act, esBAF inh)
CC1CCCN(C(=O)C2CCN(c3nc(-c4ccccc4)nc4c3CCC4)CC2)C1 (stereo unspecified)	PHOSPHO1 inh 65.8
O=C(CNC(=O)c1cn2ccccc2n1)Nc1ccc(F)c(F)c1	Wnt act 34.5 (no result: PHOSPHO1 inh, esBAF inh)
C[C@@H]1CN([C@@H](C)CO)C(=O)c2cccc(NC(=O)Nc3ccccc3)c2O[C@H]1CN(C)Cc1ccc2c(c1)OCO2	none (no result: PHOSPHO1 inh, MITF act, A3A deaminase, Wnt act, A3G deaminase)
Cc1noc(C)c1CSc1nnc(-c2ccccc2)n1N	PHOSPHO1 inh 97 (no result: Wnt act, esBAF inh)
Cc1nn2cc(-c3cccc(Cl)c3)cnc2c1Cl	esBAF inh 78.9
COc1ccc(NC(=O)c2ccc(OCC3CCCO3)cc2)cc1Cl (stereo unspecified)	esBAF inh 42 (no result: PHOSPHO1 inh)
C[C@H](CO)N1C[C@H](C)[C@H](CN(C)C(=O)NC2CCCC2)OCc2cnnn2CCCC1=O	none (no result: PHOSPHO1 inh, MITF act, A3A deaminase, Wnt act, A3G deaminase)
C(/CCc1ccccc1)=N\Nc1nc2ccccc2[nH]1	Wnt act 40 (no result: esBAF inh)
COC(=O)CSc1nc2nc(C)c(Br)cc2[nH]1	PHOSPHO1 inh 73.3 (no result: MITF act)
